Screens deposited in PubChem by NMMLSC.
Rab2A wt mod: modulators of GTP binding to Rab2A wildtype, primary screen, biochemical, dog, bead-based flow cytometry, multiplex | GST-Rab2 wt beads, Bodipy-GTP binding | AID 760, 2007 | 190,000 tested, 0.19% active | Ras-related protein Rab-2A (Canis lupus familiaris), P61105 | GTP binding activity, % at 10 µM;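 active means GTP binding activity at least 20 points away from 100%, either lowered or raised; inconclusive means signal likely due to the compound's own green fluorescence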;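 further: 0% = beads with excess unlabeled GTP and 100% = no-compound control corrected for plate trend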
Rac1 act GTP bind: GTP binding modulators of activated mutant Rac1, primary screen, biochemical, bead-based flow cytometry, multiplex, fluorescent GTP. Ras-related C3 botulinum toxin substrate 1 (Homo sapiens), P63000. GST-Rac1 activated beads; actives lie on both sides; 100% means binding = to untreated wells. percent activity (GTP binding), % at 10 µM. 190,000 tested, 0.11% active. AID 764, 2007;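 active means GTP binding at least 20 percentage points away from the 100% baseline, in either direction, so actives lie on both sides; inconclusive means Compound likely fluorescent itself, or too few beads counted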
Rab7 wt GTP bind: modulators of GTP binding to Rab7, primary screen, biochemical, wildtype, multiplex bead flow cytometry | Rab7 GTPase wild type (dog), Bodipy-FL-GTP binding | GST-Rab7 beads, fluorescent GTP binding; actives lie on both sides; untreated = 100%, excess cold GTP = 0% | GTP binding activity (percent of control), % at 10 µM | 190,000 tested, 0.055% active | AID 758, 2007;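 active means fluorescent GTP binding to Rab7 beads changed by at least 20 points from the 100% baseline, either direction, mostly lower; inconclusive means compound itself probably fluorescent, or too few beads counted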;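 further: median green fluorescence of bound Bodipy-FL-GTP per Rab7 bead population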
Cdc42 wt GTP: modulators of GTP binding to wildtype Cdc42, primary screen, biochemical, multiplex bead flow cytometry, Bodipy-GTP. Cell division control protein 42 homolog (Homo sapiens), P60953. GST-Cdc42 beads; actives lie on both sides. percent activity (GTP binding), % at 10 µM. 190,000 tested, 0.2% active;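 active means percent activity GTP binding at least 20 points away from the 100% baseline, either down as inhibitor or up as activator; inconclusive means compound flagged as likely green fluorescent from well-wide comparison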;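 further: median bead fluorescence of bound Bodipy-FL-GTP at 100 nM; 0% = excess unlabeled GTP control and 100% = no compound control; below 100% means less GTP binding so inhibitor and above means activator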
Target sequence (P60953 whole entry, looked up): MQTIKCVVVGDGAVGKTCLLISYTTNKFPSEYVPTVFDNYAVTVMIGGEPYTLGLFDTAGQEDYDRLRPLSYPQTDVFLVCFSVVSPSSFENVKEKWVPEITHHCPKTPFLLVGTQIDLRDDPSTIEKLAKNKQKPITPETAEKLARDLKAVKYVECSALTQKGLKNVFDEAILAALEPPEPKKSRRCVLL
HRas wt GTP bind: modulators of GTP binding to HRas wildtype, primary screen, biochemical, bead-based flow cytometry, multiplex; GTPase HRas (Homo sapiens), P01112; GST-Ras wt beads, Bodipy-FL-GTP binding; actives lie on both sides; GTP binding activity, % at 10 µM; 190,000 tested, 0.14% active; AID 759, 2007;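 active means GTP binding activity at least 20% away from the 100% baseline, either lowered as inhibitor or raised as activator; inconclusive means flagged as likely green fluorescent, judged across all proteins in the well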;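 further: 0% = unlabeled GTP competition control and 100% = no-compound control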
Target sequence (P01112 whole entry, looked up): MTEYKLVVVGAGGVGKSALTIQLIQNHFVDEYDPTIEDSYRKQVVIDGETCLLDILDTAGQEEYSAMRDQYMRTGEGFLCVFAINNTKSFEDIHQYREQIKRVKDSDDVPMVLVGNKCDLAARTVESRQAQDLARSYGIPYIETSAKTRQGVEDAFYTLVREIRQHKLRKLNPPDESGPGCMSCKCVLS
Rac1 wt modul: wildtype Rac1 GTP binding modulators, primary screen, biochemical, GST-Rac1 beads, flow cytometry, multiplex; Ras-related C3 botulinum toxin substrate 1 (Homo sapiens), P63000; fluorescent GTP binding; actives lie on both sides; 0 = cold GTP competed, 100 = untreated; GTP binding activity (% of control), % at 10 µM; 190,000 tested, 0.27% active; AID 757, 2007;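 active means GTP binding activity at least 20 points away from the 100% control level, either lower or higher; inconclusive means compound flagged as likely green fluorescent, judged across all proteins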
Numbers without * were called inactive; u = inconclusive; [ ] = dose if it differs, or a comment. In the library only some 0.37% were active in any assay of this set; here they are far more common.

SMILES	Rab2A wt mod	Rac1 act GTP bind	Rab7 wt GTP bind	Cdc42 wt GTP	HRas wt GTP bind	Rac1 wt modul
Cc1ccc(N2C(=O)c3ccccc3C2Nc2cccnc2)nc1 (stereo unspecified)	104.0	103.0	99.0	110.0	101.0	121.0*[activator]
Cc1ccn2c(NCc3ccc4c(c3)OCO4)c(-c3ccc(O)cc3)nc2c1	100.0	112.0	82.0	145.0*[activator]	91.0	135.0*[activator]
O=C(O)c1ccc(CNCc2ccc(F)cc2)cc1	85.0	80.0	94.0	79.0*	86.0	83.0
CCOCCCNC(=S)N1CCC(C(=O)c2ccc3c(c2)OCCO3)CC1	98.0	95.0	96.0	97.0	96.0	101.0
Cn1nc(C(=O)Nc2cccnc2)c2ccccc2c1=O	69.0*	86.0	92.0	73.0*	74.0*	85.0
C/C(=N\NC(=O)c1c[nH]c2ccccc12)c1ccc(C)o1	85.0	92.0	92.0	84.0	84.0	79.0*
CCC(/C=C1\Sc2ccc(OC)cc2N1CCO)=C\c1sc2ccc(OC)cc2[n+]1CCO	80.0	89.0	90.0	82.0	78.0*	87.0
COC(=O)c1ncn(C2OC(COC(C)=O)C(OC(C)=O)C2OC(C)=O)n1 (stereo unspecified)	98.0	100.0	101.0	98.0	102.0	104.0
CCN1CCN(C(=O)C(C)Nc2ccc(OC)cc2OC)CC1 (stereo unspecified)	96.0	91.0	105.0	96.0	95.0	98.0
CN1CCN(NC(=O)CC(C)(C)C)CC1	97.0	96.0	96.0	98.0	97.0	99.0
O=C(CSc1nccn1Cc1ccccc1)Nc1nccs1	103.0	99.0	102.0	103.0	103.0	105.0
CCCCN(C)C(=S)Nc1ccc(Oc2ccccc2)cc1	103.0	100.0	103.0	97.0	100.0	104.0
CN(c1ccc(OCC(=O)OCC(=O)NCc2ccco2)cc1)S(=O)(=O)c1ccc2ccccc2c1	100.0	97.0	108.0	97.0	99.0	101.0
CN1C(=O)/C(=C2\SC(=S)N(CC3CCCO3)C2=O)c2ccccc21 (stereo unspecified)	102.0	101.0	102.0	104.0	102.0	104.0
COc1ccc(/C=C2\SC(=S)NC2=O)cc1OS(=O)(=O)c1ccc(NC(C)=O)cc1	108.0	110.0	118.0	108.0	111.0	135.0*[activator]
COc1cc2[nH]c(=S)nc(NCC3CCCO3)c2cc1OC (stereo unspecified)	80.0	84.0	88.0	74.0*	81.0	74.0*
S=C(Nc1ccc(Oc2ccccc2)cc1)NC1CCCCCC1	96.0	100.0	101.0	79.0*	100.0	109.0
COC(=O)c1c(NC(=O)CN2CCN(c3cccc(Cl)c3)CC2)sc(C)c1C	99.0	98.0	103.0	103.0	101.0	104.0
COc1ccc(-n2c(=S)[nH]c3c(oc4ccccc43)c2=O)cc1	94.0	98.0	98.0	96.0	99.0	111.0
COC(CNC(=O)C1CCCN1C(=O)OCc1ccccc1)OC (stereo unspecified)	116.0	117.0	115.0	119.0	115.0	121.0*[activator]
COc1ccc2nc(SCC(=O)Nc3ccc4c(c3)OCCO4)[nH]c2c1	98.0	99.0	100.0	101.0	101.0	101.0
Cc1cccc(-c2ncc(CN3CCN(CCC(C)C)C(CCO)C3)cn2)c1 (stereo unspecified)	96.0	99.0	92.0	94.0	94.0	99.0
CCCCCCCC(=O)NNC(=O)Cc1ccccc1	96.0	95.0	94.0	97.0	95.0	93.0
O=C(CCOc1ccccc1)Nc1nnc(-c2ccc3c(c2)OCCO3)o1	90.0	88.0	99.0	89.0	88.0	90.0
CCOc1cccc(CN2CCN(CCc3ccccc3)C(CCO)C2)c1O (stereo unspecified)	89.0	85.0	98.0	87.0	85.0	88.0
SMILES	Rab2A wt mod	Rac1 act GTP bind	Rab7 wt GTP bind	Cdc42 wt GTP	HRas wt GTP bind	Rac1 wt modul
FC(F)c1nc2ccccc2[nH]1	99.0	97.0	100.0	100.0	100.0	101.0
O=C(/C(C=Nc1cc2c(oc1=O)CCCC2=O)=C(\O)c1ccccc1)c1ccccc1	98.0	93.0	104.0	93.0	96.0	92.0
O=C(O)c1cc(-c2ccc(/C=C3/SC(=S)N(Cc4ccccc4)C3=O)o2)ccc1Cl	78.0*	77.0*	89.0	76.0*	80.0	74.0*
COc1ccccc1Nc1nc(-c2c(C)nc3ncccn23)cs1	62.0*	79.0*	82.0	66.0*	62.0*	63.0*
NC(=S)N=Nc1c(O)[nH]c2c(Br)cc(Br)cc12	74.0*	84.0	93.0	75.0*	75.0*	71.0*
COC(=O)c1ccc(COc2ccc(/C=C(\C#N)c3nc4ccccc4[nH]3)cc2OC)o1	101.0	98.0	99.0	101.0	99.0	102.0
COc1ccc(N(C)C2=NS(=O)(=O)c3ccccc32)cc1	99.0	97.0	98.0	101.0	100.0	104.0
O=C(NCc1cccs1)c1cccn2c(=O)c3sccc3nc12	63.0*	77.0*	92.0	63.0*	66.0*	55.0*
O=C(O)c1ccccc1SCc1ccc2c(c1)OCO2	127.0*[activator]	127.0*[activator]	121.0*[activator]	135.0*[activator]	123.0*[activator]	135.0*[activator]
N#CCc1c(C#N)c(N)nc(N2CCN(C=O)CC2)c1C#N	77.0*	86.0	89.0	78.0*	79.0*	73.0*
CC1CCCC(C)N1CC(O)COc1c(F)cc(Br)cc1F (stereo unspecified)	99.0	99.0	104.0	98.0	98.0	100.0
O=C(COC(=O)Cn1cnc2ccccc21)Nc1cccc(S(=O)(=O)N2CCOCC2)c1	101.0	97.0	101.0	103.0	101.0	101.0
c1ccc2[nH]c3cc4ncnc4cc3nc2c1	77.0*	91.0	87.0	83.0	77.0*	79.0*
Clc1ccc(Cn2ncc3c(N4CCOCC4)ncnc32)cc1	59.0*	98.0	99.0	95.0	97.0	102.0
COc1ccc(N(CC(=O)Nc2cccc(C)c2C)S(=O)(=O)c2c(C)n[nH]c2C)cc1	79.0*	88.0	87.0	83.0	84.0	81.0
N#CC(C#N)=C(Nc1ccc(F)cc1)SCc1cccc(Br)c1	109.0	104.0	101.0	127.0*[activator]	101.0	134.0*[activator]
